# “And” between values parts separate entries of the source, which are not always exact repeats. Identical values can stand only once. Counter-ions that a name gives are not always drawn. The campaign covered roughly 5,800 compounds. About 620 (11%) showed activity. What follows is part of a selection rich in actives, with near analogues and random picks from the rest. Values without a mark were called inactive.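 How the source made its calls: active = score above a cut-off or among the top three wells of a plate; in these data no inactive exceeds 0.85.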
# System: primary human hepatic stellate cells (donor 1)
# Experiment: scaled lipid accumulation score (0 = DMSO-like, 1 = nortriptyline-like); higher = stronger HSC inactivation (lipid re-accumulation), active = hit call of the paper
# Settings: 48 h
# [1] = library stock concentration: 10 mM
# [2] = library stock concentration: 1 mM
# [3] = library stock concentration: 80 uM
# [4] = library stock concentration: 400 uM
# [5] = library stock concentration: 2 mM
# [6] = library stock concentration: 3.33 mM
smiles,measurement,setting,value
O=C(O)C1CCCNC1 (configuration not stated),scaled lipid accumulation score,,≤ 0
same,scaled lipid accumulation score,[1],0.207
CCCCC[C@@](C)(O)/C=C/[C@@H]1[C@@H](C/C=C\CCCC(=O)O)[C@@H](O)C[C@H]1O [15(R)-15-methyl Prostaglandin F2.alpha.],scaled lipid accumulation score,[2],≤ 0
O=C(OCc1ccccc1)[C@H](O)c1ccccc1 [(R)-benzyl Mandelate],scaled lipid accumulation score,[2],≤ 0
C=C(C)[C@@H](CC=C(C)C)C[C@@]12C[C@@H](CC=C(C)C)C(C)(C)[C@@](CC=C(C)C)(C(=O)C(C(=O)c3ccc(O)c(O)c3)=C1O)C2=O [Garcinol],scaled lipid accumulation score,[3],≤ 0
same,scaled lipid accumulation score,[4],≤ 0
same,scaled lipid accumulation score,[5],≤ 0
same,scaled lipid accumulation score,[1],≤ 0
C[C@@H](N)C1CCC(C(=O)Nc2ccncc2)CC1 (some centres not stated),scaled lipid accumulation score,[6],≤ 0
O=C(O)CCCC[C@@H]1CCSS1 [Thioctic acid],scaled lipid accumulation score,[1],≤ -0.027
CC/C(=C\C(=N\O)C(N)=O)C(C)[N+](=O)[O-] (configuration not stated),scaled lipid accumulation score,[2],≤ 0
CC(C)CCC[C@@H](C)CCC[C@@H](C)CCCC(C)CC(=O)O (some centres not stated) [Phytanic Acid],scaled lipid accumulation score,[2],0.028
O=C(NCCS(=O)(=O)c1ccc(C(F)(F)F)cn1)c1ccc(Cl)cc1,scaled lipid accumulation score,[6],≤ -0.009
same,scaled lipid accumulation score,[1],≤ 0
Cc1nc(Nc2ncc(C(=O)Nc3c(C)cccc3Cl)s2)cc(N2CCN(CCO)CC2)n1 [listing 1 of 2 here],scaled lipid accumulation score,[5],1.18 (active)
same,scaled lipid accumulation score,[1],1.48 (active)
Cc1nc(Nc2ncc(C(=O)Nc3c(C)cccc3Cl)s2)cc(N2CCN(CCO)CC2)n1 [Dasatinib],scaled lipid accumulation score,[3],≤ 0
same,scaled lipid accumulation score,[4],0.238
same,scaled lipid accumulation score,[5],0.602
same,scaled lipid accumulation score,[6],0.43
same,scaled lipid accumulation score,[1],0.646 and 0.707
C=CC(=O)Nc1cccc(Sc2nc(Nc3ccc(N4CCN(C)CC4)cc3)ncc2Cl)c1,scaled lipid accumulation score,[6],≤ 0
same,scaled lipid accumulation score,[1],0.466
Cc1nc(Nc2ncc(C(=O)Nc3c(C)cccc3Cl)s2)cc(N2CCN(CCO)CC2)n1 [listing 2 of 2 here],scaled lipid accumulation score,[4],0.775
same,scaled lipid accumulation score,[1],0.677
O=S(=O)(c1ccccc1)N(CC(F)(F)F)c1ccc(C(O)(C(F)(F)F)C(F)(F)F)cc1,scaled lipid accumulation score,[2],0.1
same,scaled lipid accumulation score,[6],0.164
same,scaled lipid accumulation score,[1],0.741 and 0.112
CN1CCN(C2Cc3ccccc3Sc3ccc(Cl)cc32)CC1 (configuration not stated),scaled lipid accumulation score,[1],0.378
CN1CCCC(CC2c3ccccc3Sc3ccccc32)C1.Cl.O (configuration not stated) [Metixene hydrochloride],scaled lipid accumulation score,,1.12 (active)
N#Cc1ccc2c(c1)N(CCCN1CCC(O)CC1)c1ccccc1S2 [Periciazine],scaled lipid accumulation score,[1],0.107
"C[C@@H](O)CCC[C@@H](O)/C=C/[C@H]1C(O)CC(O)C1CCCCCCC(=O)O (stereo partly drawn) [15(R),19(R)-hydroxy Prostaglandin F1.alpha.]",scaled lipid accumulation score,[2],≤ 0
CCc1c2c(nc3ccc(OC(=O)N4CCC(N5CCCCC5)CC4)cc13)-c1cc3c(c(=O)n1C2)COC(=O)[C@]3(O)CC [Irinotecan hydrochloride],scaled lipid accumulation score,[1],0.299
CC[C@@]1(O)C(=O)OCc2c1cc1n(c2=O)Cc2cc3c(CN(C)C)c(O)ccc3nc2-1 [Topotecan],scaled lipid accumulation score,library stock concentration: 4.7 mM,≤ 0
CC[C@@]1(O)C(=O)OCc2c1cc1n(c2=O)Cc2cc3c(CN(C)C)c(O)ccc3nc2-1 [Topotecan hydrochloride hydrate],scaled lipid accumulation score,[1],≤ -0.055
CCc1c2c(nc3ccc(OC(=O)N4CCC(N5CCCCC5)CC4)cc13)-c1cc3c(c(=O)n1C2)COC(=O)[C@]3(O)CC [Irinotecan HCl Trihydrate],scaled lipid accumulation score,[6],≤ 0
same,scaled lipid accumulation score,[1],0.228
CCc1c2c(nc3ccc(OC(=O)N4CCC(N5CCCCC5)CC4)cc13)-c1cc3c(c(=O)n1C2)COC(=O)[C@]3(O)CC [IRINOTECAN HCl )trihydrate)],scaled lipid accumulation score,[1],1.1 (active)
CC[C@@]1(O)C(=O)OCc2c1cc1n(c2=O)Cc2cc3c(CN(C)C)c(O)ccc3nc2-1,scaled lipid accumulation score,[1],≤ 0
CCc1c2c(nc3ccc(O)cc13)-c1cc3c(c(=O)n1C2)COC(=O)[C@]3(O)CC,scaled lipid accumulation score,[6],≤ 0
same,scaled lipid accumulation score,[1],0.297 and ≤ -0.001
CCc1c2c(nc3ccc(OC(=O)N4CCC(N5CCCCC5)CC4)cc13)-c1cc3c(c(=O)n1C2)COC(=O)[C@]3(O)CC,scaled lipid accumulation score,[1],0.226
CC[C@@]1(O)C(=O)OCc2c1cc1n(c2=O)Cc2cc3c(CN(C)C)c(O)ccc3nc2-1 [Topotecan HCl],scaled lipid accumulation score,[6],≤ 0
same,scaled lipid accumulation score,[1],≤ 0
CC[C@@]1(O)C(=O)OCc2c1cc1n(c2=O)Cc2cc3c(CN(C)C)c(O)ccc3nc2-1 [Topotecan hydrochloride],scaled lipid accumulation score,library stock concentration: 4.4 mM,0.131
same,scaled lipid accumulation score,[1],0.196
CCc1c2c(nc3ccc(OC(=O)N4CCC(N5CCCCC5)CC4)cc13)-c1cc3c(c(=O)n1C2)COC(=O)[C@]3(O)CC [Irinotecan],scaled lipid accumulation score,[6],0.151
same,scaled lipid accumulation score,[1],0.025
N=C(N)N [Guanidine HCl],scaled lipid accumulation score,[6],≤ 0
same,scaled lipid accumulation score,[1],≤ -0.001
N=C(N)N,scaled lipid accumulation score,[1],≤ 0
CCCCC[C@H](O)/C=C/[C@H]1OC(O)C[C@H](O)[C@@H]1CCCCCCC(=O)O (some centres not stated) [Thromboxane B1],scaled lipid accumulation score,[2],0.131
C#CCCCCCCCCCCCC(O)CC(O)CO (configuration not stated) [Avocadyne],scaled lipid accumulation score,[1],0.005
COc1ccccc1N1CCN(CCCCNC(=O)c2ccc3ccccc3c2)CC1 [listing 1 of 2 here],scaled lipid accumulation score,[1],1.01 (active)
COc1ccc2cccc(N3CCN(CCNC(=O)c4ccc(F)cc4)CC3)c2c1,scaled lipid accumulation score,[1],0.585
COc1ccccc1N1CCN(CCCCNC(=O)c2ccc(-c3ccc(C(C)=O)cc3)cc2)CC1,scaled lipid accumulation score,[1],0.934 (active)
COc1ccccc1N1CCN(CCCNc2cc(=O)n(C)c(=O)n2C)CC1 [Urapidil hydrochloride],scaled lipid accumulation score,,≤ 0
same,scaled lipid accumulation score,[1],≤ 0 and 0.02
COc1cccc(C(=O)NCCN2CCN(c3ccc(Cl)cc3)CC2)c1,scaled lipid accumulation score,[1],0.314
Cl.O=C(NCCCCN1CCN(c2cccc(Cl)c2Cl)CC1)c1ccc2c(c1)Cc1ccccc1-2,scaled lipid accumulation score,[1],0.884 (active)
COc1ccccc1N1CCN(CCCNc2cc(=O)n(C)c(=O)n2C)CC1,scaled lipid accumulation score,[1],≤ 0
"Cc1cccc(C(=O)NCN2CCN(c3ccccc3C#N)CC2)c1 [PD 168,077 maleate]",scaled lipid accumulation score,[1],≤ 0
COc1ccccc1N1CCN(CCCNc2cc(=O)n(C)c(=O)n2C)CC1 [Urapidil],scaled lipid accumulation score,[1],≤ -0.027
COc1ccccc1N1CCN(CCCNc2cc(=O)n(C)c(=O)n2C)CC1 [Urapidil HCl],scaled lipid accumulation score,[6],≤ 0
same,scaled lipid accumulation score,[1],≤ 0
COc1ccccc1N1CCN(CCCCNC(=O)c2ccc3ccccc3c2)CC1 [listing 2 of 2 here],scaled lipid accumulation score,,0.307
Cc1cccc(C(=O)NCN2CCN(c3ccccc3C#N)CC2)c1,scaled lipid accumulation score,[1],0.009
"COc1ccccc1N1CCN(CCCNc2c(C)c(=O)n(C)c(=O)n2C)CC1 [Urapidil, 5-Methyl-]",scaled lipid accumulation score,[1],≤ 0
Cc1nccnc1N1CCCCC1,scaled lipid accumulation score,[1],≤ 0
CCCCCC/C=C\CCCC(=O)CC(=O)N[C@H]1CCOC1=O [N-3-oxo-tetradec-7(Z)-enoyl-L-Homoserine lactone],scaled lipid accumulation score,[2],≤ 0
Cc1ccc(-c2c(-c3nn(C)c4ncnc(N5CC[C@H](N6CCCCC6)C5)c34)cnn2C)cc1,scaled lipid accumulation score,[6],≤ 0
same,scaled lipid accumulation score,[1],0.091
"CCCCCC(=O)CC[C@H]1[C@H](O)CC(=O)[C@@H]1CCCCCCC(=O)O [13,14-dihydro-15-keto Prostaglandin E1]",scaled lipid accumulation score,[2],≤ 0
Cc1cc(Nc2nc(N[C@@H](C)c3ccc(F)cc3)c(C#N)cc2F)n[nH]1,scaled lipid accumulation score,[4],≤ -0.005
same,scaled lipid accumulation score,[5],≤ -0.005
same,scaled lipid accumulation score,[6],≤ 0
same,scaled lipid accumulation score,[1],0.387 and 0.197
O=S(=O)(NO)c1ccccc1 [Piloty's Acid],scaled lipid accumulation score,[2],≤ 0
Cn1cnc2cc3c(Nc4cccc(Br)c4)ncnc3cc21,scaled lipid accumulation score,[6],0.044
CCCCCC=CCC=CCCCCCCCC(=O)OC(CO)CO [2-Linoleoyl Glycerol],scaled lipid accumulation score,[2],0.053
C[C@@H]1C[C@H]2O[C@@H]2/C=C\C=C\C(=O)Cc2c(Cl)c(O)cc(O)c2C(=O)O1 [Radicicol],scaled lipid accumulation score,[2],0.383
O=C(O)CCC/C=C\C[C@@H]1[C@@H](CCC(=O)CCc2ccccc2)[C@H](O)C[C@@H]1O [15-keto Latanoprost (free acid)],scaled lipid accumulation score,[2],≤ 0
CNCc1cn(C2CCN(CCC(C)CC(C)(C)C)CC2)nn1 (configuration not stated),scaled lipid accumulation score,[1],1.05 (active)
CCCCC(CC)CN1CN(CC(CC)CCCC)CC(C)(N)C1 (configuration not stated) [Hexetidine],scaled lipid accumulation score,,≤ 0
same,scaled lipid accumulation score,[1],0.342
CCCCC(CC)CN1CCC(n2cc(CNC)nn2)CC1 (configuration not stated),scaled lipid accumulation score,[1],0.988 (active)
CCCCc1ccc(N=CNO)c(C)c1,scaled lipid accumulation score,[2],0.03
CC(O)(CC(=O)O)CC(=O)O,scaled lipid accumulation score,[1],0.023
CC1(C)[C@H]2CC[C@@]1(C)C(=O)C2 [1r-camphor],scaled lipid accumulation score,[1],≤ 0
O=C(O)[C@H](O)c1ccccc1 [R-(-)-Mandelic Acid],scaled lipid accumulation score,[2],0.02
CSC(=N)NCCC[C@H](N)C(=O)O [S-Methyl-L-thiocitrulline acetate],scaled lipid accumulation score,[1],≤ -0.02
O=C(Nc1ncc(SCCN2CCCC2)s1)[C@]1(c2ccc(S(=O)(=O)C3CC3)cc2)C[C@H]1C1CCCCC1,scaled lipid accumulation score,[1],0.143
O=C(Nc1ncc(SCCN2CCCC2)s1)[C@]1(c2ccc(S(=O)(=O)C3CC3)cc2)C[C@@H]1C1CCCCC1,scaled lipid accumulation score,[6],1.12 (active)
Cn1cccc1/C=C1\C(=O)NC(=O)c2ccccc21,scaled lipid accumulation score,[1],0.017
O=C(Nc1ccccc1)N[C@@H]1C[C@@H](C(=O)O)Nc2cc(Cl)cc(Cl)c21,scaled lipid accumulation score,[1],≤ 0
CC(N)(C(=O)O)c1ccc(C(=O)O)cc1 (configuration not stated),scaled lipid accumulation score,[1],0.151
NC(=O)c1c(NC(=O)C2CC2)sc2c1CCCC2,scaled lipid accumulation score,[3],≤ -0.001
same,scaled lipid accumulation score,[4],≤ -0.001
same,scaled lipid accumulation score,[5],≤ -0.001
same,scaled lipid accumulation score,[1],0.118
"CCN(CC)C(=O)c1ccc(Nc2nc(OCC3CCCCC3)c3[nH]cnc3n2)cc1 [Cdk2 Inhibitor IV, NU6140]",scaled lipid accumulation score,[6],≤ 0
CC1OC2(CS1)CN1CCC2CC1 (configuration not stated) [Cevimeline hydrochloride],scaled lipid accumulation score,[1],≤ 0
